T cruzi growth-1: T. cruzi proliferation inhibition | T. cruzi beta-gal in NIH3T3, GalScreen luminescence, 90 h | inhibition, % at 8.34 µM | 77,000 tested, 5.9% active | AID 624255;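 active = mean inhibition above about 93%, with at least 55% of replicates each passing it, limit read from the data, passing the limit was not always enough; inconclusive = only one of those two conditions holds; inactive = neither condition holds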
Pf Dd2 growth: inhibitors of Plasmodium falciparum Dd2 growth. P. falciparum Dd2 growth, SYBR Green, 72 h; stronger effect = lower value. activity change, % at 10 µM. 94,000 tested, 2.3% active; in the data active = activity change below about -80%; inconclusive = no clear call, values can overlap the other calls
C diff growth: C. difficile growth inhibition; 86,000 tested, 0.25% active; growth activity, negative = inhibition, % at 16 µg/mL (by protocol); Clostridium difficile clinical isolate growth, OD600, 24 h; stronger effect = lower value;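 active = mean growth activity at or below -80% and every replicate also at or below -80%; inconclusive = mean at or below -80% but some replicate above -80%; inactive = mean growth activity above -80%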;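 also: 0% = DMSO wells and -100% = levofloxacin 16 µg/mL wells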
T cruzi growth-2: blocks T. cruzi growth in NIH3T3 host cells; T. cruzi beta-gal in NIH3T3, GalScreen luminescence, 90 h; shares compounds with T cruzi growth-1; 5,600 tested, 72% active; inhibition, % at 8.35 µM;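 active = mean replicate inhibition above about 95% and at least 55% of replicates individually reaching it, limit read from the data; inconclusive = only one of the two criteria is met; inactive = neither criterion is met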
T cruzi growth-3: Trypanosoma cruzi proliferation inhibition; inhibition, % at 2.09 µM; shares compounds with T cruzi growth-1; T. cruzi beta-gal in NIH3T3, GalScreen luminescence, 90 h; 5,600 tested, 21% active; AID 651740;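 active = mean inhibition above about 95%, with at least 55% of replicates also reaching it, limit read from the data; inconclusive = meets just one of the two conditions; inactive = meets neither condition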;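 also: plate controls were neutral control median for no effect and positive control median for full effect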
3T3 cytotox: NIH/3T3 (mouse) viability loss; shares compounds with T cruzi growth-1; NIH/3T3 viability, CellTiter-Glo ATP luminescence, 90 h; cytotoxicity (signal decrease), % at 8.35 µM; 5,600 tested, 14% active; AID 651742;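 active = mean signal decrease across replicates above about 35% based on untreated-well scatter, with enough replicates individually passing, limit read from the data; inconclusive = no rule stated though some were filed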;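 also: 0% = median of neutral control wells and 100% = median of positive control wells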
NIH3T3 tox 2: cytotoxicity in mouse NIH/3T3 fibroblasts; NIH/3T3 viability, CellTiter-Glo ATP luminescence, 90 h; shares compounds with T cruzi growth-1; 5,600 tested, 56% active; inhibition, % at 24.9 µM;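 active = mean loss of cell viability signal at or above a set limit, and enough replicates individually reaching it; inconclusive = meets only the mean limit or only the replicate share; inactive = meets neither condition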;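 also: 0% = median of neutral control wells and 100% = median of positive control wells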
Starred values were filed as active, the others as inactive; ? = inconclusive; . = no result given. The list is not random: actives were taken first. Their share in the collection is about 6.7%.

SMILES | T cruzi growth-1 | Pf Dd2 growth | C diff growth | T cruzi growth-2 | T cruzi growth-3 | 3T3 cytotox | NIH3T3 tox 2
C/C=C/c1ccc2c(c1)O[C@@H](CN(C)Cc1ccccc1F)[C@H](C)CN([C@H](C)CO)S2(=O)=O | 114* | -5 | 40 | 98* | 62 | 51* | 102*
C[C@H](CO)N1C[C@H](C)[C@@H](CN(C)S(=O)(=O)c2ccc(F)cc2)OCCCC[C@H](C)Oc2ccc(NC(=O)NC3CCCCC3)cc2C1=O | 43 | -32 | 6 | . | . | . | .
CN(C)CC(=O)N[C@@H]1CC[C@H](CCNC(=O)C2CCCC2)O[C@H]1CO | . | 17 | -4 | . | . | . | .
C[C@@H]1CN([C@@H](C)CO)C(=O)c2cc(NS(=O)(=O)c3ccccc3)ccc2O[C@H]1CN(C)S(=O)(=O)c1cccs1 | 39 | -3 | 1 | . | . | . | .
C[C@@H]1CCCCO[C@H](CN(C)C(=O)C2CCCCC2)[C@H](C)CN([C@@H](C)CO)C(=O)c2cc(NC(=O)Nc3ccc(C(F)(F)F)cc3)ccc2O1 | 118* | -59 | 13 | 98* | 118* | -18 | -2
Cc1cc(C(=O)Nc2cccc3c2O[C@@H](CN(C)Cc2ccc(C(=O)Nc4ccccc4N)cc2)[C@@H](C)CN([C@H](C)CO)C3=O)n(C)n1 | 106* | -85* | 7 | 104* | 98* | -7 | -8
CO[C@H]1CN(C)C(=O)c2cc(NC(=O)c3nc4ccccc4s3)ccc2OC[C@@H](C)N(Cc2ccncc2)C[C@@H]1C | 80 | . | -7 | . | . | . | .
COc1cccc(CN2[C@@H]3CNC[C@H]2[C@H]3c2ccc(-c3ccccc3OC)cc2)c1 | . | ? | -8 | . | . | . | .
COc1ccc(S(=O)(=O)N(C)C[C@H]2Oc3c(NC(=O)Nc4ccc5c(c4)OCO5)cccc3C(=O)N([C@H](C)CO)C[C@H]2C)cc1 | 8 | -14 | -6 | . | . | . | .
CNC[C@@H]1Oc2ncc(-c3cncnc3)cc2C(=O)N([C@H](C)CO)C[C@@H]1C | . | -3 | -4 | . | . | . | .
O=C(C[C@@H]1CC[C@H]2[C@@H](COC[C@H](O)CN2Cc2ccc(Oc3ccccc3)cc2)O1)Nc1nccs1 | 193* | -67 | 35 | 104* | 36 | -13 | ?
N#C[C@H]1[C@@H](c2ccc(C3=CCCCC3)cc2)[C@H](CO)N1C(=O)c1cccc(F)c1 | 94 | -6 | 2 | . | . | . | .
CC=Cc1ccc2n(c1=O)C[C@H]1[C@H](CO)[C@@H](C(=O)NCc3ccccc3)N(CC)[C@@H]21 (mixture of isomers) | . | -27 | -1 | . | . | . | .
CC(C)CC#Cc1cnc2c(c1)C(=O)N([C@H](C)CO)C[C@H](C)[C@H](CN(C)Cc1ccccc1F)O2 | 56 | -19 | 14 | . | . | . | .
Cc1ccc(-c2ccc3c(c2)O[C@@H](CN(C)Cc2cccnc2)[C@H](C)CN([C@H](C)CO)S3(=O)=O)cc1 | 118* | -78 | -5 | ? | 104* | 80* | 102*
Cc1ccc(S(=O)(=O)N[C@@H]2CC[C@@H](CC(=O)N3CCC(Cc4ccccc4)CC3)O[C@H]2CO)cc1 | 62 | 8 | -9 | . | . | . | .
COCC(=O)N1CCCCN2[C@@H](CO)[C@@H](c3ccc(C#Cc4cccnc4)cc3)[C@@H]2C1 | 30 | -32 | 3 | . | . | . | .
C[C@H]1CN([C@@H](C)CO)C(=O)c2cc(NC(=O)NC3CCCCC3)ccc2O[C@@H]1CN(C)Cc1ccc(-c2ccccc2)cc1 | -75 | -1 | 8 | . | . | . | .
COc1ccccc1CNC(=O)C[C@H]1C[C@@H]2c3cc(NC(=O)c4cccnc4)ccc3O[C@@H]2[C@@H](CO)O1 | 34 | -2 | . | . | . | . | .
COCC#Cc1ccc([C@@H]2[C@@H](CO)N3CCCCN(C(=O)Nc4cc(F)ccc4F)C[C@@H]23)cc1 | 87 | -17 | 8 | . | . | . | .
COc1cccc(-c2ccc3c(c2)O[C@@H](CN(C)Cc2cccnc2)[C@H](C)CN([C@@H](C)CO)S3(=O)=O)c1 | 112* | -56 | -6 | 92 | 104* | 48* | 88*
N#C[C@H]1[C@H](c2ccc(C#CC3CCCC3)cc2)[C@H](CO)N1S(=O)(=O)c1ccccc1 | 90 | -9 | -4 | . | . | . | .
O=C(C[C@H]1CC[C@H](NC(=O)CN2CCOCC2)[C@H](CO)O1)NCCc1ccccc1 | 3 | 6 | -3 | . | . | . | .
CCCC#Cc1ccc([C@H]2[C@@H](CO)N3CCCCN(Cc4cccnc4)C[C@H]23)cc1 | ? | -52 | 7 | 108* | 92 | 29 | 102*
COCC(=O)N1CC(=O)N2[C@H](CO)[C@@H](c3ccc(C#Cc4cccc(OC)c4)cc3)[C@@H]2C1 | . | -2 | -11 | . | . | . | .
SMILES | T cruzi growth-1 | Pf Dd2 growth | C diff growth | T cruzi growth-2 | T cruzi growth-3 | 3T3 cytotox | NIH3T3 tox 2
CCCNC(=O)N[C@@H]1CC[C@H](CCNS(=O)(=O)c2cccc(F)c2)O[C@H]1CO | -60 | 11 | . | . | . | . | .
OC[C@H]1[C@@H](c2ccccc2)[C@H](CNCC2CCC2)N1CC1CC1 | 31 | -27 | 9 | . | . | . | .
COc1ccc(S(=O)(=O)Nc2ccc3c(c2)C(=O)N([C@@H](C)CO)C[C@@H](C)[C@@H](CN(C)S(=O)(=O)c2ccc(OC)cc2)OCCCC[C@@H](C)O3)cc1 | 100* | -64 | 12 | 107* | 102* | -5 | 7
C[C@H](CO)N1C[C@H](C)[C@@H](CN(C)C(=O)Nc2ccc3c(c2)OCO3)OCCCC[C@H](C)Oc2ccc(NC(=O)CCCN(C)C)cc2C1=O | 43 | 0 | 0 | . | . | . | .
C[C@H]1CN([C@@H](C)CO)C(=O)c2cccc(NC(=O)C3CC3)c2O[C@@H]1CN(C)Cc1ccc(-c2ccccc2)cc1 | 73 | -60 | 26 | . | . | . | .
Cc1ccc(-c2ccc3c(c2)O[C@H](CN(C)Cc2cccnc2)[C@H](C)CN([C@@H](C)CO)S3(=O)=O)cc1 | 108* | -39 | -10 | 97* | 80 | 46* | 95*
C[C@@H]1CN([C@@H](C)CO)C(=O)c2cc(NS(=O)(=O)c3ccc(Cl)cc3)ccc2O[C@@H](C)CCCCO[C@H]1CN(C)S(=O)(=O)c1ccccc1 | 120* | -22 | -4 | 108* | 53 | 11 | 4
